The source of these data is PubChem BioAssay AID1508600 (Functional Genomics Laboratory (NCATS/FGL), 2020).

Out of some 53,000 sequences screened, about 3,700 (7%) were called active. Many of the other results were omitted from the sample, so actives are more common in it than they were. A number with no mark means an inactive call.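 How the source made its calls: active means gene knockdowns whose robust z-score for IL-1 alpha signal is at least 2 or at most -2, so actives lie on both sides; inactive means the rest.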

This assay is described as follows: Components of the Cytosolic LPS Sensing Pathway: Gene Identification via Genome-wide siRNA Screen.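 Further: robust z of the log signal after scaling to non-targeting control siRNA wells of the plate.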 Conditions: RAW264.7 macrophages, IL-1a HTRF, actives lie on both sides, screened at 100 nM (by protocol), cells primed 5 h with Pam3CSK4 first. In outline:
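Mouse macrophage line RAW264.7 is transfected with siRNA (100 nM final), grown 48h, primed with TLR ligand Pam3CSK4 5 h and given intracellular LipidA 24 h. IL-1a in supernatant is read by HTRF and viability by luminescence.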
For orientation: TR-FRET usually uses a lanthanide donor and a delayed reading to cut background.
With GGGACAAUCAACACAAAAUTT against Ythdf3, the z-score is 0.172. For GGAAGGGUAAAUUUAGAAGTT against Arrdc3, the z-score is 2.83 (active). Then GGUGAAGAUAAGUAUCUGCTT against Mug2, with -0.0586. As to GCUAGAUUUGAUGGUUCAGTT against Cacng5, the z-score is -1.62.

Turning to CGGACUCACAGAGCUAAGATT against Tnp2, the z-score was 1.56. With GGAUCAGGAAGGAUUCGGATT against Zfp84, the z-score was -1.01. In the case of CCAGGAAGUUACAAUUCAATT against Ccpg1, the z-score is 0.181. Then “GGGUAUUUCCUGGUGGAUUTT against Mrps6”, with 0.221; and GCUUCCUACAAUUAAUUCATT against Thap12, with 0.614; and CCUACCACAACAUGUAUCCTT against S100a11, with 2.25 (active). GGCUGUAGUUGGCUAACACTT against Slc25a28: the z-score is -0.103. For GGACCAUCUCUUUGAUUGGTT against Olfr424, the z-score was -1.12. GGGAGUUGUAGUAUUAGUATT against Zfp94: the z-score is -1.19. CCUGACGAUUGAGUAUCAUTT against Tubgcp4: the z-score was -0.267.

In the case of GGAAGUUACUGUUGAGUAGTT against Olfr114, the z-score is 0.209. Take GGUCAAUUUGGUUUGUGAATT against Cenpa: the z-score was -0.374. Consider GCCAGUACGAAGUGAUCUGTT against Ackr4, for which the z-score was 2.8 (active). With GGACUUUGUGGACAAAAUUTT against Ift20, the z-score is -1.64. Then CCAUCAACCCAUCAUGUGCTT against Pitpnc1, with -1.25; and GGUGUGGAGUAUGUAUGCUTT against Aplp1, with -1.11. For GGACCGUCAGUGUCAUGGATT against Zfp397, the z-score was -2.55 (active). Turning to CCAGAGUCUUUGGUAAUGCTT against Krtap3-3, the z-score was 1.07. Next, GCAGCUAAGCACUGGAAAATT against Coq4: 0.318; GGCAGAUUCAGAAUUGUCUTT against Il17a: -2.58 (active). Next, GGAGGACUCAGCACUCUUUTT against E130311K13Rik: -0.769; GGAAAACAAGAGGUGAUCUTT against Bfar: -1.62. Then GGAUUCAGCAGCUUCAGAATT against Rex1bd, with 0.221; and GGGUAUAUUUGGAACUACGTT against Ppa1, with -1.2; and GGUACCAGGUAUCUUCAUUTT against Pard6g, with 2.95 (active). Consider GCGUGCUGGUUUUCUGAUUTT against Sbno2, for which the z-score was 0.333.
